Results filed as inconclusive are left out. A call without a number means that no potency is given here. Active and inactive are the calls of the source. Calls come from the whole dose curve; as a rule, active = well fitted inhibition curve with a large enough effect; inconclusive = small, poorly fitted or top-dose-only effect; inactive = flat fitted curve, though single readings scatter.
What was measured:
Test in all cases: qHTS profiling for inhibitors of Plasmodium falciparum proliferation (AID 504749); note: nearly all actives have a fitted effect of over 60% in size
Settings in all cases: P. falciparum in erythrocytes, SYBR Green DNA, 72 h; series mostly up to 28.7 µM
DIV14 = tested on: DIV14
In short: (§1)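 Fluorescence of SYBR Green-bound parasite DNA, read at 485/535 nm, served as the growth measure. Infected erythrocytes were cultured with compound 72 h; artemisinin (0.29 uM) and DMSO wells defined the normalization range.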

DIV17 = tested on: DIV17
In short: as §1

DIV30 = tested on: DIV30
In short: as §1

Dd2 = tested on: Dd2
In short: as §1

ECU = tested on: ECU
In short: as §1

FAB9 = tested on: FAB9
In short: as §1

GB4 = tested on: GB4
In short: as §1

HB3 = tested on: HB3
In short: as §1

ICS = tested on: ICS
In short: as §1

JCK = tested on: JCK
In short: as §1

N140 = tested on: N140
In short: as §1

P93_24 = tested on: P93_24
In short: as §1

P94_40 = tested on: P94_40
In short: as §1

PAD = tested on: PAD
In short: as §1

PC15 = tested on: PC15
In short: as §1

PC26 = tested on: PC26
In short: as §1

PC49 = tested on: PC49
In short: as §1

SC27B = tested on: SC27B
In short: as §1

TAB109 = tested on: TAB109
In short: as §1

TAB113 = tested on: TAB113
In short: as §1
Potency is the fitted concentration of half-maximal effect.

Row | Structure (SMILES) | Potency (DIV14) | Potency (DIV17) | Potency (DIV30) | Potency (Dd2) | Potency (ECU) | Potency (FAB9) | Potency (GB4) | Potency (HB3) | Potency (ICS) | Potency (JCK) | Potency (N140) | Potency (P93_24) | Potency (P94_40) | Potency (PAD) | Potency (PC15) | Potency (PC26) | Potency (PC49) | Potency (SC27B) | Potency (TAB109) | Potency (TAB113)
1 | CCCC1CCCCN1 (stereo not drawn) | inactive | inactive | inactive | inactive | inactive | inactive | inactive | inactive | inactive | inactive | inactive | inactive | inactive | inactive | inactive | inactive | inactive | inactive | inactive | inactive
2 | Clc1ccc(COC(Cn2ccnc2)c2ccc(Cl)cc2Cl)cc1 (stereo not drawn) | 1.9 µM (active) | 1.51 µM (active) | 1.69 µM (active) | 2.82 µM (active) | 0.794 µM (active) | 11.2 µM (active) | 1.69 µM (active) | 3.98 µM (active) | 0.631 µM (active) | 8.91 µM (active) | 1.58 µM (active) | 1.12 µM (active) | 2 µM (active) | 2.51 µM (active) | 2.82 µM (active) | 1.9 µM (active) | 8.91 µM (active) | 2.51 µM (active) | 2.51 µM (active) | 2.82 µM (active)
3 | NP(N)(=O)NC(=O)c1ccc(F)cc1 | inactive | inactive | inactive | inactive | inactive | inactive | inactive | inactive | inactive | inactive | inactive | inactive | inactive | inactive | inactive | inactive | inactive | inactive | inactive | inactive
4 | COc1ccccc1N1CCNCC1 | inactive | inactive | inactive | inactive | inactive | inactive | inactive | inactive | inactive | inactive | inactive | inactive | inactive | inactive | inactive | inactive | inactive | inactive | inactive | inactive
5 | NN=C(N)N | inactive | inactive | inactive | inactive | inactive | inactive | inactive | inactive | inactive | inactive | inactive | inactive | inactive | inactive | inactive | inactive | inactive | inactive | inactive | inactive
6 | Nc1ccncc1 | inactive | inactive | inactive | inactive | inactive | inactive | inactive | inactive | inactive | inactive | inactive | inactive | inactive | inactive | inactive | – | inactive | inactive | inactive | inactive
7 | Cc1ccc(-c2nc3ccc(C)cn3c2CC(=O)N(C)C)cc1 | inactive | inactive | inactive | inactive | inactive | inactive | inactive | inactive | inactive | inactive | inactive | – | inactive | inactive | inactive | – | inactive | inactive | inactive | inactive
8 | O=c1[nH]c2ccccc2n1C1CCN(CCCC(c2ccc(F)cc2)c2ccc(F)cc2)CC1 | inactive | inactive | inactive | 7.94 µM (active) | inactive | inactive | inactive | 10 µM (active) | 14.1 µM (active) | inactive | – | – | inactive | inactive | inactive | – | inactive | inactive | inactive | inactive
9 | NCC(CC(=O)O)c1ccc(Cl)cc1 (stereo not drawn) | inactive | inactive | inactive | inactive | inactive | inactive | inactive | inactive | inactive | inactive | inactive | inactive | inactive | inactive | inactive | inactive | inactive | inactive | inactive | inactive
10 | Oc1ccccc1-c1ccccc1 | inactive | inactive | inactive | inactive | inactive | inactive | inactive | inactive | inactive | inactive | inactive | inactive | inactive | inactive | inactive | inactive | inactive | inactive | inactive | inactive
11 | OCCOc1ccccc1 | inactive | inactive | inactive | inactive | inactive | inactive | inactive | inactive | inactive | inactive | inactive | inactive | inactive | inactive | inactive | inactive | inactive | inactive | inactive | inactive
12 | NCC1(CC(=O)O)CCCCC1 | inactive | inactive | inactive | inactive | inactive | inactive | inactive | inactive | inactive | inactive | inactive | inactive | inactive | inactive | inactive | inactive | inactive | inactive | inactive | inactive
13 | CC[N+](CC)(CC)CC | inactive | inactive | inactive | inactive | inactive | inactive | inactive | inactive | inactive | inactive | inactive | inactive | inactive | inactive | inactive | – | inactive | inactive | inactive | inactive
14 | FC(F)(F)c1cccc(C2=CCN(CCc3ccc4ccccc4c3)CC2)c1 | inactive | inactive | inactive | inactive | inactive | inactive | inactive | inactive | inactive | inactive | inactive | inactive | inactive | inactive | inactive | inactive | inactive | inactive | – | inactive
15 | Cc1ncc(CNC(=O)N(CCCl)N=O)c(N)n1 | inactive | inactive | inactive | inactive | inactive | inactive | inactive | inactive | inactive | inactive | inactive | inactive | inactive | inactive | inactive | inactive | inactive | inactive | inactive | inactive
16 | Oc1ccc(Cl)cc1Cc1ccccc1 | 7.57 µM (active) | 7.57 µM (active) | 10.7 µM (active) | 10 µM (active) | 11.2 µM (active) | inactive | 8.49 µM (active) | 12.6 µM (active) | 2 µM (active) | – | 7.94 µM (active) | – | 12.6 µM (active) | 11.2 µM (active) | – | 15.1 µM (active) | – | 10 µM (active) | – | –
17 | CC(=O)Nc1cc([As](=O)(O)O)ccc1O | inactive | inactive | inactive | inactive | inactive | inactive | inactive | inactive | inactive | inactive | inactive | inactive | inactive | inactive | inactive | inactive | inactive | inactive | inactive | inactive
18 | O=P1(NCCCl)OCCCN1CCCl (stereo not drawn) | inactive | inactive | inactive | inactive | inactive | inactive | inactive | inactive | inactive | – | inactive | inactive | inactive | inactive | inactive | inactive | inactive | inactive | inactive | inactive
19 | CC(C)CC(N(C)C)C1(c2ccc(Cl)cc2)CCC1 (stereo not drawn) | inactive | inactive | inactive | inactive | inactive | inactive | inactive | inactive | inactive | inactive | inactive | inactive | inactive | inactive | inactive | inactive | inactive | inactive | inactive | inactive
20 | CCC(C(N)=O)N1CCCC1=O (stereo not drawn) | inactive | inactive | inactive | inactive | inactive | inactive | inactive | inactive | inactive | inactive | inactive | inactive | inactive | inactive | inactive | inactive | inactive | inactive | inactive | inactive
21 | O=C(NC(O)C(Cl)(Cl)Cl)NC(O)C(Cl)(Cl)Cl (stereo not drawn) | inactive | inactive | inactive | inactive | inactive | inactive | inactive | inactive | inactive | inactive | inactive | inactive | inactive | inactive | inactive | inactive | inactive | inactive | inactive | inactive
22 | Cn1c(CCCC(=O)O)nc2cc(N(CCCl)CCCl)ccc21 | inactive | inactive | inactive | inactive | inactive | inactive | inactive | inactive | – | inactive | inactive | inactive | inactive | inactive | inactive | inactive | inactive | inactive | – | inactive
23 | CC[N+]1(C)CCCC(OC(=O)C(O)(c2ccccc2)c2ccccc2)C1 (stereo not drawn) | inactive | inactive | inactive | inactive | inactive | inactive | inactive | inactive | inactive | inactive | inactive | inactive | inactive | inactive | inactive | inactive | inactive | inactive | inactive | inactive
24 | CN1C(=S)CN=C(c2ccccc2)c2cc(Cl)ccc21 | inactive | inactive | inactive | inactive | inactive | inactive | inactive | inactive | inactive | inactive | inactive | inactive | inactive | inactive | inactive | inactive | inactive | inactive | inactive | inactive
25 | CCCC(C)(COC(N)=O)COC(=O)NC(C)C (stereo not drawn) | inactive | inactive | inactive | inactive | inactive | inactive | inactive | inactive | inactive | inactive | inactive | inactive | inactive | inactive | inactive | inactive | inactive | inactive | inactive | inactive
26 | CC(=O)[C@H]1CC[C@H]2[C@@H]3CC[C@H]4C[C@](C)(O)CC[C@]4(C)[C@H]3CC[C@]12C | inactive | inactive | inactive | inactive | inactive | inactive | inactive | inactive | inactive | inactive | inactive | inactive | inactive | inactive | inactive | inactive | inactive | inactive | inactive | inactive

— PubChem BioAssay (NCATS)
